# Data: PubChem BioAssay AID504700 (The Scripps Research Institute Molecular Screening Center, 2011)
# The campaign covered roughly 340,000 compounds. About 270 (0.079%) were called active. This is one part of a sample in which actives are shown more often than they occur. A number with no mark means an inactive call.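 The calls were made as follows: active = activation above a cutoff set at the mean over all compounds plus 3 SD (cut at about 18% in these data); inactive = the rest.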
# Molecular target: cAMP-dependent protein kinase catalytic subunit beta (Homo sapiens) + cAMP-dependent protein kinase type II-beta regulatory subunit (Homo sapiens) (UniProt P22694+P31323)
# Experiment: activators of PKA-R2B holoenzyme, primary screen, biochemical, fluorescence polarization, Cy5-IP20, human (AID 504700);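 also: higher means more holoenzyme dissociation and a rise in polarization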
# Details: PKA-R2B holoenzyme dissociation, at 11.4 µM, active compounds read high, 0% DMSO only, 100% 113 µM cGMP, R2B truncated from residue 108, S112A mutant
# Sequence of cAMP-dependent protein kinase catalytic subunit beta (Homo sapiens) + cAMP-dependent protein kinase type II-beta regulatory subunit (Homo sapiens) (P31323 whole entry, looked up, other chains not shown): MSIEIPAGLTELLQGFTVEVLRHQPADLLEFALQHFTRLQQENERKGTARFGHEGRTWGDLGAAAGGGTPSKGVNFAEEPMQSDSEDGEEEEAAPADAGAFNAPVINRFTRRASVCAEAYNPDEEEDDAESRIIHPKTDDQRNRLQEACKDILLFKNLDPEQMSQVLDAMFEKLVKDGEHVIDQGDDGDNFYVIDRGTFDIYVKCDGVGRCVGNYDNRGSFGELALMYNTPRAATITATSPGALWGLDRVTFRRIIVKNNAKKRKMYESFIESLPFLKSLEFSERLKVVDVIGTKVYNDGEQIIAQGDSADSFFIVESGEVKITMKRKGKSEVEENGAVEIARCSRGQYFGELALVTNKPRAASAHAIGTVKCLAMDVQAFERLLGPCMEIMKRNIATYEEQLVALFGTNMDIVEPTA
row,SMILES,activation
1,COc1ccc(CC(NC(C)=O)C(=O)NC2CCN(C(=O)c3ccc(Cl)cc3)CC2)cc1 (configuration not stated),19.4% (active)
2,COc1ccc(OC)c(NC(=O)C2CCCN2S(=O)(=O)c2ccc3c(c2)CC(C)N3C(C)=O)c1 (configuration not stated),-3.21%
3,Cc1cccc(C)c1NC(=O)CNC(=O)c1ccc(N2CCOCC2)c([N+](=O)[O-])c1,-5.41%
4,CC(=O)Nc1ccc2nc(NC(=O)CS(=O)(=O)c3ccc(F)cc3)sc2c1,-8.48%
5,Cc1sc2nc(-c3ccccc3F)oc(=O)c2c1C,-7.56%
6,Cc1ccc(S(=O)(=O)N2C[C@H]3n4c(=O)ccc(=O)n4C[C@H](OC(=O)NC4CCCC4)[C@@]3(O)C2)cc1,8.63%
7,CN(Cc1ccccc1)C(=O)CCC1CCN(C(=O)c2ccco2)CC1,2.88%
8,Cc1[nH]c2ccccc2c1C(=O)C(=O)NCc1nnnn1-c1cccc(F)c1,-2.65%
9,COc1ccc(Cn2c(=O)oc3ccccc32)cc1,-4.8%
10,N#CCSc1ccccc1NC(=O)CN1C(=O)NC(CCc2ccccc2)C1=O (configuration not stated),0.61%
11,O=S(=O)(NCCNS(=O)(=O)c1ccccc1)c1ccccc1,21.6% (active)
12,CC1(C)CN(CCc2ccccc2)C(=O)[C@H]1CC(=O)Nc1ccc(Br)cc1,-0.64%
13,O=C1[C@H]2[C@@H](c3ccc(C(F)(F)F)cc3)N[C@]3(CCCN(Cc4ccc(Cl)cc4)C3=O)[C@H]2C(=O)N1Cc1ccccc1,-7.06%
14,COc1ccc(NC(=O)N(C)C[C@H]2Oc3ncc(C#C[C@@H](C)O)cc3C(=O)N([C@H](C)CO)C[C@H]2C)cc1,2.12%
15,O=C(c1cccs1)N1C[C@H](n2cc(C3CC3)nn2)[C@@H](O)C[C@@H]1c1ccccc1,5.94%
16,O=C(NCCS(=O)(=O)N1CCN(c2ccccc2)CC1)c1cc(=O)c2ccccc2o1,-13.1%
17,COc1cccc(OCC(=O)NCCS(=O)(=O)N2CCN(c3ccccc3)CC2)c1,0.99%
18,Cc1nn(Cc2ccccc2)c(C)c1C(=O)NCCN1C(=O)S/C(=C\c2ccc(F)cc2)C1=O,-11.8%
19,COc1ccc(C(C)(C)C)cc1NC(=O)CN(C)C1=NS(=O)(=O)c2ccccc21,-0.8%
20,COc1ccc(CN2C(=O)C(CC(=O)NCCN3CCOCC3)CC(C(=O)N(C(C)C)C(C)C)=C2C)cc1 (configuration not stated),-6%
21,O=c1[nH]c2ccccc2n1C1CCN(CCOc2ccccc2)CC1,-11%
22,CCOc1ccc(NS(=O)(=O)c2ccc(C(=O)NCC3CCCO3)cc2)cc1 (configuration not stated),-2.2%
23,C[C@H]1Cn2cnc(C(=O)N[C@@H](Cc3c[nH]c4ccccc34)C(=O)OC(C)(C)C)c2C(=O)N1,-2.27%
24,COc1ccc(C/C(C)=N/NC(=O)c2cc(C)oc2C)cc1,-9.63%
25,CCN(CC)CCN(C(=O)c1ccc2c(c1)CCCC2)c1nc2c(OC)cccc2s1,-1.68%
26,COc1ccc(CC(NC(C)=O)C(=O)NC2CCN(C(=O)c3ccc(OC)c(OC)c3)CC2)cc1OC (configuration not stated),-5.58%
27,O=C(OCc1ccccc1)N1CCC2CC1c1cc(N3CCN(S(=O)(=O)c4cc(Cl)cc(Cl)c4)CC3)ccc12 (configuration not stated),-12.1%
